Where “and” joins values, the source holds several entries; their conditions need not be identical. Equal values may be shown once. Values without a mark were called inactive. Calls of active or inactive are those of the source. Unless noted, calls follow the shape of the dose curve; as a rule, active = well fitted curve in the direction sought with a large enough effect in the repeat runs; inconclusive = weak or mixed curves; inactive = no such curve, though single readings can be large; an effect the other way counts as inactive or inconclusive.

In PubChem BioAssay (Tox21) one finds Potency and activation data, which are given here for 15 molecules.

Assay [1] in a line: qHTS assay to identify small molecule antagonists of the glucocorticoid receptor (GR) signaling pathway - cell viability counter screen (AID 720693). Also: nearly all actives have a fitted effect of over 55% in size. Also: potency is read from the fitted curve at half-maximal effect.
The nature of assay [2]: qHTS assay for identifying genotoxic compounds that show differential cytotoxicity against isogenic chicken DT40 cell lines with known DNA damage response pathways - wild type cell line (AID 743012). Also: nearly all actives have a fitted effect of over 60% in size. Also: potency is read from the fitted curve at half-maximal effect. The procedure, abridged: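 Viability by ATP luminescence (CellTiter-Glo, 30 min RT) after 40 h compound treatment at 37 C/5% CO2, using 300 parental DNA repair-proficient DT40 cells per well.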
(In general: In qHTS, concentration-response curves come from the screen itself.)

A short description of assay [3]: qHTS assay for identifying genotoxic compounds that show differential cytotoxicity against isogenic chicken DT40 cell lines with known DNA damage response pathways - Rev3 mutant cell line (AID 743014). Also: nearly all actives have a fitted effect of over 55% in size. Also: potency is read from the fitted curve at half-maximal effect.
Assay [4] can be described thus: qHTS assay for identifying genotoxic compounds that show differential cytotoxicity against isogenic chicken DT40 cell lines with known DNA damage response pathways - Rad54/Ku70 mutant cell line (AID 743015). Also: nearly all actives have a fitted effect of over 60% in size. Also: potency is read from the fitted curve at half-maximal effect.
Assay [5] in a line: qHTS assay to identify small molecule antagonists of the androgen receptor (AR) signaling pathway - cell viability counter screen (AID 743033; also: nearly all actives have a fitted effect of over 45% in size; also: potency is read from the fitted curve at half-maximal effect).
Assay [6] in a line: qHTS assay to identify small molecule antagonists of the thyroid receptor (TR) signaling pathway - cell viability counter screen (AID 743064). Also: nearly all actives have a fitted effect of over 50% in size. Also: potency is read from the fitted curve at half-maximal effect. An outline of the steps:
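GH3.TRE-Luc rat pituitary cells carrying a TRE-luciferase reporter were treated with compound plus 1 nM T3 (final) for 23.5 h at 37 °C. Viability was then read in the same wells by CellTiter-Fluor fluorescence after a further 30 min.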

Assay [7] concerns thyroid hormone receptor (rat, GH3 cells). The assay can be described thus: qHTS assay to identify small molecule agonists of the thyroid receptor (TR) signaling pathway (AID 743066; calls by dose curve).
Assay [8] concerns the target Estrogen receptor (Homo sapiens) (UniProt P03372). The assay is described as follows: qHTS assay to identify small molecule antagonists of the estrogen receptor alpha (ER-alpha) signaling pathway (AID 743069; active = well fitted curve in the direction sought with a large enough effect in the signal ratio in the repeat runs, not every such curve was filed as active; inconclusive = weak or mixed curves, or effect the other way; inactive = no such curve, though single readings can be large or run the other way; the % refers to the signal ratio; also: potency is read from the fitted curve at half-maximal effect). The procedure, abridged: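 Antagonist mode: compounds in DMSO were co-added with 17beta-estradiol to ER-alpha-bla HEK293 cells (2% charcoal-stripped serum) and left 18 h at 37C. Reporter inhibition was measured as FRET fluorescence after 2 h LiveBLAzer substrate at room temperature.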

Assay [9] in a line: qHTS assay to identify small molecule antagonists of the estrogen receptor alpha (ER-alpha) signaling pathway - cell viability counter screen (AID 743074; calls by dose curve;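 also: HEK293 cells carrying ER-alpha-UAS-bla reporter stimulated with 17beta-estradiol; nearly all actives have a fitted effect of over 45% in size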).
The target of assay [10] is Estrogen receptor (Homo sapiens) (UniProt P03372). The assay is described as follows: qHTS assay to identify small molecule agonists of the estrogen receptor alpha (ER-alpha) signaling pathway (AID 743075; calls by dose curve;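 also: HEK293 GripTite cells with ER-alpha and UAS-driven beta-lactamase reporter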). The settings on record: HEK293 ER-alpha-UAS-bla, beta-lactamase FRET ratio, 18 h; activation: at 70.1 µM (top of the series).
Assay [11] has the same target. The assay can be described thus: qHTS assay to identify small molecule agonists of the estrogen receptor alpha (ER-alpha) signaling pathway using the BG1 cell line (AID 743079). Also: nearly all actives have a fitted effect of over 20% in size. Particulars: BG1Luc4E2 cells, ERE-luciferase agonist, 22 h; at 70.3 µM (top of the series).
Assay [12] is described as follows: qHTS assay to identify small molecule antagonists of the estrogen receptor alpha (ER-alpha) signaling pathway using the BG1 cell line (AID 743080; calls by dose curve;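 also: BG1 cells stimulated with 17beta-estradiol alongside compound; nearly all actives have a fitted effect of over 25% in size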; also: potency is read from the fitted curve at half-maximal effect). The procedure, abridged:
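BG1Luc4E2, endogenous ER-alpha, 4xERE-luc; 5 d charcoal-stripped FBS, phenol red free; 24 h plating; cpd + 17beta-estradiol 21.5 h, 37 C/5% CO2; CellTiter-Fluor viability 30 min, then ONE-Glo luciferase 30 min RT.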

Assay [13] is described as follows: qHTS assay to identify small molecule antagonists of the estrogen receptor alpha (ER-alpha) signaling pathway using the BG1 cell line - cell viability counter screen (AID 743081).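 Also: compound given together with 17beta-estradiol as the ER stimulus; nearly all actives have a fitted effect of over 45% in size.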
The target of the next assay is Aromatase (Homo sapiens) (UniProt P11511). The assay can be described thus: qHTS assay to identify aromatase inhibitors (AID 743083). Also: nearly all actives have a fitted effect of over 55% in size. Also: potency is read from the fitted curve at half-maximal effect.
Assay [14] can be described thus: qHTS assay to identify small molecule antagonists of the thyroid receptor (TR) signaling pathway (AID 743065). Also: nearly all actives have a fitted effect of over 55% in size. Also: potency is read from the fitted curve at half-maximal effect. The procedure, abridged:
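Antagonism measured as loss of luciferase signal in GH3 cells stably carrying a TRE-luciferase reporter, co-treated with compound and T3 (1 nM final) for 23.5 h at 37 C. Viability was read in the same well by CellTiter-Fluor.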

Assay [15] can be described thus: qHTS assay to identify small molecule antagonists of the androgen receptor (AR) signaling pathway using the MDA cell line - cell viability counter screen (AID 743041; also: nearly all actives have a fitted effect of over 45% in size). The procedure, abridged: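 Viability read by CellTiter-Fluor fluorescence in the same wells as the antagonist screen, added after 15.5 h of a 16 h, 37C exposure. Human breast carcinoma MDA-kb2 AR-luc cells, compounds co-dosed with agonist R1881.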
% is scaled to controls: 0 for no effect and ±100 for the full control effect.

Chain of Aromatase (Homo sapiens) (P11511 whole entry, looked up): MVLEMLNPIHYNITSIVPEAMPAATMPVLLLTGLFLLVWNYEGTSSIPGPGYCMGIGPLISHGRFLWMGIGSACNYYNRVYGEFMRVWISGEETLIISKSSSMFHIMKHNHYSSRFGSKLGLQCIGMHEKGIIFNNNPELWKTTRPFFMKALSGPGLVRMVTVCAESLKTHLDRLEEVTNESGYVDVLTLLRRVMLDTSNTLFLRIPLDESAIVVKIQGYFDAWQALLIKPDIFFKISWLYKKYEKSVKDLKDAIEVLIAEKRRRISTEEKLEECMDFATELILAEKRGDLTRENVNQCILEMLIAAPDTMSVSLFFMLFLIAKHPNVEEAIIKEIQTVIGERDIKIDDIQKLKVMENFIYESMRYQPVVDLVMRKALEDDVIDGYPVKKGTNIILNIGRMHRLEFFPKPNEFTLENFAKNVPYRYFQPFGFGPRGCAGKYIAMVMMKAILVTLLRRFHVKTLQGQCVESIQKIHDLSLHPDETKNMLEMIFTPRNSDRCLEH
Chain of Estrogen receptor (Homo sapiens) (P03372 whole entry, looked up): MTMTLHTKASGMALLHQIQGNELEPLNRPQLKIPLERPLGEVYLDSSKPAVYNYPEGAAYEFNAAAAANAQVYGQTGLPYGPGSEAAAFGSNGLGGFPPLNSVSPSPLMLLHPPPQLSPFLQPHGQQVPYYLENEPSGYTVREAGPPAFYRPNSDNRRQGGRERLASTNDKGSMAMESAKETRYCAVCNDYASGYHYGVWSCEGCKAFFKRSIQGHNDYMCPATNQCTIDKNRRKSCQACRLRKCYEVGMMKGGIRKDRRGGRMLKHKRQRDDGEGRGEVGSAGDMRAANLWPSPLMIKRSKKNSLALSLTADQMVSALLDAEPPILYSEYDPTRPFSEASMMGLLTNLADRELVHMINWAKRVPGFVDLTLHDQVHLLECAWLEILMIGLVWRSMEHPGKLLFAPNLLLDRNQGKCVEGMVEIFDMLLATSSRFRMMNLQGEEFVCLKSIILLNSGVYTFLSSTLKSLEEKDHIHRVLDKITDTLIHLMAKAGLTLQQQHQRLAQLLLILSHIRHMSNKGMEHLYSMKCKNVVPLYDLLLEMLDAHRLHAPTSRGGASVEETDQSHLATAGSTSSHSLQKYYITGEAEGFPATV

Take `O=[N+]([O-])c1ccccc1Nc1ccccc1`: the Potency result in [1], in assay [2], in [3], in assay [4], in [5] and in assay [6] was “inactive” throughout. The Potency result in assay [7], in assay [8], in assay [9], in assay [10], in assay [12] and in assay [13] was “inactive” each time. Also, the activation in [11] is 4.1%.
Consider `CC(C)CCCCCCCCCCCCCCC(=O)O`, for which the Potency entry in assay [1], in assay [2], in assay [3], in [4], in assay [5] and in assay [6] was “inactive” each time. Further, the Potency entry (in assay [7]; in assay [9]; in assay [13]; in the assay with Aromatase (Homo sapiens)) was “inactive” each time.
Take `NC(=O)CC[C@@H]1NC(=O)[C@H](Cc2ccccc2)NC(=O)[C@H](Cc2ccc(O)cc2)NC(=O)CCSSC[C@@H](C(=O)N2CCC[C@H]2C(=O)N[C@@H](CCCN=C(N)N)C(=O)NCC(N)=O)NC(=O)[C@H](CC(N)=O)NC1=O`: the Potency entry in assay [1], in assay [2], in assay [3], in assay [4], in assay [5] and in assay [9] was “inactive” each time. Further, the Potency result (in assay [13]; in the assay with Aromatase (Homo sapiens)) was “inactive” in each case.
On to `CCc1cc(SCc2sc(-c3ccc(C(F)(F)F)cc3)nc2CN2CCN(c3ccc(OC)cc3)CC2)ccc1OCC(=O)O`, for which the Potency in [1] was 49 µM (active); in assay [2], 43.3 µM (active); in assay [3] it was 61.1 µM (active); in [4], 30.6 µM (active); in assay [5], 5.49 µM (active); in assay [6] it was 24.3 µM (active). The Potency in assay [14] was 12.2 µM (active); with Aromatase (Homo sapiens) it was 54.5 µM (active). Further, in assay [13], the Potency entry was “inactive”.
Take `N=C1N=C(N)c2ccccc21`: the Potency result in assay [1], in assay [15], in assay [7], in assay [9], in assay [10] and in [13] was “inactive” in each case. Moreover, the Potency in [2] is 17.2 µM (active); in [3], 17.2 µM (active); in assay [4], 17.2 µM (active); in assay [6], 21.7 µM (active); with Aromatase (Homo sapiens), 38.6 µM (active). In assay [11], the activation was 3.41%.
With `C[C@]12CCC(=O)C=C1CC[C@@H]1[C@@H]2[C@@H](O)C[C@@]2(C)[C@H]1CC[C@]2(O)C(=O)COC(=O)CCC(=O)O`, the Potency entry in assay [1], in assay [5], in [6], in assay [14], in [7] and in assay [9] was “inactive” each time. The Potency result (in [10]; in the assay with Aromatase (Homo sapiens)) was “inactive” in each case. In addition, the results for the Potency in assay [2], in assay [3] and in [4] were 26.6 µM (active), 18.8 µM (active) and 26.6 µM (active), respectively. In addition, the activation in assay [11] is 9.99%.
As to `CSc1ccc(C(=O)c2[nH]c(=O)[nH]c2C)cc1`, the Potency result in [1], in [2], in assay [3], in assay [4], in assay [5] and in assay [15] was “inactive” throughout. Besides, the Potency result (in assay [8]; in assay [9]; in assay [10]; in assay [12]; in assay [13]; with Aromatase (Homo sapiens)) was “inactive” each time.
As for `O=C1CCCCCN1SSN1CCCCCC1=O`, the Potency entry in assay [1], in assay [15], in assay [7], in assay [9], in assay [10] and in assay [12] was “inactive” each time. The Potency entry in assay [13] is “inactive”. The Potency in assay [2] is 13.7 µM (active); in [3] it was 19.3 µM (active); in assay [4], 15.4 µM (active); in [14] it was 27.3 µM (active). For the same molecule, the activation in assay [11] was -12.6%.
For the molecule `CCN(CC)CCCC(C)Nc1c2ccc(Cl)cc2nc2ccc(OC)cc12` (stereo not given), the Potency result (in assay [1]; in assay [5]; in assay [9]; in the assay with Aromatase (Homo sapiens)) was “inactive” throughout. The Potency in [2] was 5.31 µM (active); in assay [3], 5.96 µM (active); in assay [4], 6.68 µM (active).
Consider `COc1c(C)c2c(c(O)c1C/C=C(\C)CCC(=O)O)C(=O)OC2`, for which the Potency entry (in [1]; in [15]; in [7]; in assay [9]; in assay [13]; in the assay with Aromatase (Homo sapiens)) was “inactive” each time. Besides, the Potency in assay [2] was 0.16 µM (active); in assay [3], 0.16 µM (active); in assay [4] it was 0.202 µM (active); in [6], 0.717 µM (active); in assay [14] it was 0.507 µM (active); in [8], 0.512 µM [inconclusive] (active).
As to `CCCCCOC(=O)CCCC`, the Potency result in assay [1], in assay [2], in assay [3], in [4], in assay [5] and in assay [14] was “inactive” each time. The Potency entry in assay [7], in [8], in assay [9], in assay [10], in assay [12] and in assay [13] was “inactive” throughout. In addition, the Potency entry with Aromatase (Homo sapiens) is “inactive”. Also, the activation in assay [11] is -1.52%.
With `NNc1nc(-c2ccc(N)cc2)cs1`, the Potency entry in [1], in assay [5], in [7], in assay [9], in [10] and in assay [12] was “inactive” throughout. Further, the Potency was 17.2 µM (active) in [2], 21.7 µM (active) in assay [3] and 10.9 µM (active) in assay [4]. In addition, in assay [11], the activation is -1.53%.
In the case of `CCOC(=O)/C=C(C)/C=C/C=C(C)/C=C/c1c(C)cc(OC)c(C)c1C`, the Potency entry (in assay [1]; in assay [5]; in [15]; in assay [10]; in assay [13]; with Aromatase (Homo sapiens)) was “inactive” in each case. Further, the Potency in [2] is 9.44 µM (active); in assay [3], 2.37 µM (active); in assay [4], 6.68 µM (active); in [12], 4.22 µM (active).
Take `Cc1[nH]cnc1C[C@H]1CCc2c(C)c3ccccc3n2C1=O`: the Potency entry (in assay [1]; in assay [15]; in [9]; in assay [13]; with Aromatase (Homo sapiens)) was “inactive” in each case. Besides, the Potency in assay [2] is 13.3 µM (active) and 26.6 µM (active); in assay [3] it was 29.8 µM (active) and 21.2 µM (active); in assay [4], 23.7 µM (active); in assay [6] it was 13.3 µM (active); in assay [14] it was 23.7 µM (active) and 13.3 µM (active).
For `CNC(=O)c1ccccc1`, the Potency entry in assay [1], in assay [2], in [3], in assay [4], in assay [5] and in [6] was “inactive” throughout. For the same molecule, the Potency entry in assay [7], in assay [8], in assay [9], in assay [10], in assay [12] and in [13] was “inactive” each time. Moreover, in the assay with Aromatase (Homo sapiens), the Potency entry was “inactive”. Also, in assay [11], the activation is -14.7%.
